A selection: hits, their analogues and other compounds. The true share with any hit is near 4.1%.
DAX1 inh-1 = inhibits human nuclear receptor DAX1; P51843; HEK293 Gal4-DAX1 luciferase reporter, luminescence; inhibition, % at 6.75 µM; 0.99% of 340,000 active; AID 504766;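 active means inhibition above the mean over all tested compounds plus 3 SD, cut at about 4.2% in these data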;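 further: inhibition shows as a rise in luminescence from relieved DAX1 repression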
hgDAF12 agonist = agonists of H. glycines DAF-12 nuclear receptor; HEK293 GAL4-hgDAF12 UAS-luciferase reporter, agonist luminescence; normalized to butyrate control; activation, % at 6.8 µM; 1.8% of 370,000 active;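 active means activation above a cutoff set at the mean of all screened compounds plus 3 SD, cut at about 10% in these data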
DAX1 inh-2 = DAX1 (NR0B1) inhibition, primary screen | AID 652010 | HEK293T StAR-luciferase reporter, SF-1/DAX-1 repression relief | inhibition, % at 6.8 µM | 1.1% of 370,000 active;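 active means inhibition above the mean over all tested compounds plus 3 SD, cut at about 3.6% in these data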;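 further: higher inhibition means more luminescence from relief of DAX-1 repression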
hcDAF-12 act = activates DAF-12 receptor from parasite H. contortus. HEK293 hcDAF-12 lit1-tk-luc reporter, luminescence; 0% DMSO, 100% Δ7-dafachronic acid. activation, % at 6.8 µM. 1.4% of 370,000 active. AID 652067;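 active means activation above the mean of all tested compounds plus 3 SD, cut at about 5.5% in these data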
ssDAF-12 act = S. stercoralis DAF-12 activation, primary screen. HEK293 ssDAF-12/GRIP1 lit1-tk-luc reporter, luminescence; % of 3 µM dafachronic acid response. activation, % at 6.8 µM. 1% of 370,000 active;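 active means activation above the mean over all tested compounds plus 3 SD, cut at about 0.9% in these data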
LXR ag = counter-screen for hcDAF-12 agonists: agonists of human LXR-beta; HEK293 Gal4-LXR tk-luc reporter, luminescence, 24 h; normalized: DMSO 0%, positive control 100%; shares compounds with hcDAF-12 act; activation, % at 6.8 µM; AID 743027; 3,400 tested, under 10 active;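 active means mean percent activation of the reporter above a cutoff set as the average over tested compounds plus their standard deviation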
Target sequence (P55055 whole entry, looked up, the tested form may be a part): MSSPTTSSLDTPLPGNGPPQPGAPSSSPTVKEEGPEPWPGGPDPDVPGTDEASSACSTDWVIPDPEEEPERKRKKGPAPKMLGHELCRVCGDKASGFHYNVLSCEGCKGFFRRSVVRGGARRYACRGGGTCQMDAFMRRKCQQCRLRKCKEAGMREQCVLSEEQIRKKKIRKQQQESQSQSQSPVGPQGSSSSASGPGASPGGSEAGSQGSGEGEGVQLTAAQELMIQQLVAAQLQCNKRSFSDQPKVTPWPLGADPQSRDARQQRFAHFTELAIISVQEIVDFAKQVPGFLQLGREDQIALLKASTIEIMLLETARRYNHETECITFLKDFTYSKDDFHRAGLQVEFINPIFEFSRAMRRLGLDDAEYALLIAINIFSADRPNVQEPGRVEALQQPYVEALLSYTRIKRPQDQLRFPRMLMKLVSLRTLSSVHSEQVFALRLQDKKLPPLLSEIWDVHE
hcDAF12 ag = hcDAF-12 agonism, confirmation assay. activation, % at 6.8 µM. shares compounds with hcDAF-12 act. 61% of 3,400 active. HEK293 hcDAF-12 lit1-tk-luc reporter, luminescence; % of Δ7-dafachronic acid response;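 active means mean activation across triplicate tests above the threshold derived from the earlier primary screen, cut at about 5.5% in these data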
Of the large screens only hits and unclear results are named; the others gave an inactive call (follow-up assays come after a bar, where shown).

COc1cccc(C2=Nc3cccc4cccc(c34)N2)c1	hcDAF-12 act 11 | LXR ag inactive | hcDAF12 ag inactive
COc1ccc(Br)cc1-c1noc(-c2ccccc2F)n1	none
CCCCn1c2ccc(C)cc2c2nnc(SCCN3CCCCC3)nc21	none
Cc1ccc(C(=O)/C=C/c2c[nH]c3ccccc23)cc1	hcDAF-12 act 8.6 | LXR ag inactive | hcDAF12 ag inactive
FC(F)(F)c1ccccc1Cc1c(-c2cccc(Cl)c2)nc2c3ccccc3ccn12	hcDAF-12 act 8.3, ssDAF-12 act 1.6 (no result: DAX1 inh-1) | LXR ag inactive | hcDAF12 ag inactive
Cc1ccc(C(=O)Nc2cccc3cccnc23)cc1C	hcDAF-12 act 9.7 | LXR ag inactive | hcDAF12 ag 8.8
NC(=O)c1ccccc1NC(=S)NC(=O)c1ccc(Br)o1	hcDAF-12 act 9.2 | LXR ag inactive | hcDAF12 ag inactive
Cc1ccccc1N=C1NN=C(c2ccccc2F)CS1	hgDAF12 agonist 13, hcDAF-12 act 9.4 | LXR ag inactive | hcDAF12 ag 11
COc1ccc(-c2nc3c4ccccc4ccn3c2Cc2ccccc2C(F)(F)F)cc1OC	none (no result: DAX1 inh-1)
COc1cccc(C(O)c2ncc(-c3ccccc3Cl)[nH]2)c1 (centres undefined)	none (no result: DAX1 inh-1)
Cc1ccccc1C1C(C#N)=C(N)N(N(C)C)C2=C1C(=O)CC(C)(C)C2 (centres undefined)	none
CC(C)Cc1ccc(C(=O)NCCOc2ccccc2)o1	hcDAF-12 act 9.9 | LXR ag inactive | hcDAF12 ag 7.4
O=C(NCc1ccc(Cl)cc1)c1ccc(NC(=O)C2CCCO2)cc1 (centres undefined)	none
COc1ccc(C(C(=O)N(C)C2CCCC2)N(Cc2ccc(F)cc2)C(=O)c2csc(-c3ccccc3)n2)cc1OC (centres undefined)	none (no result: DAX1 inh-1)
C#CCNC(=O)c1cnn(-c2ccccc2)c1N	none (no result: DAX1 inh-1)
Clc1cccc(CN2CCc3c([nH]c4ccccc34)C2)c1Cl	hcDAF-12 act 7.0 | LXR ag inactive | hcDAF12 ag inactive
COc1ccc(C(=O)/C=C(\C)Nc2ccc3c(c2)OCO3)cc1	hcDAF-12 act 7.2 | LXR ag inactive | hcDAF12 ag inactive
COc1ccc(NC(=O)COC(=O)/C=C/c2ccccc2[N+](=O)[O-])cc1	none
Cc1ccc(/C=C2\SC(N3CCCC3)=NC2=O)cc1	none (no result: DAX1 inh-1)
O=c1[nH]c(-c2ccncc2)nc2ccccc12	none
O=C(CC1C(=O)NCCN1Cc1ccccc1)NCCCOc1cccnc1 (centres undefined)	hcDAF-12 act 14 | LXR ag inactive | hcDAF12 ag inactive
Cc1ccc(Nc2nc(=O)c3cccnc3s2)cc1	hcDAF-12 act 11, ssDAF-12 act 1.3 | LXR ag inactive | hcDAF12 ag 9.3
O=C(CSc1nc2cc(Cl)ccc2s1)c1ccco1	hcDAF-12 act 9.7 | LXR ag inactive | hcDAF12 ag inactive
COc1ccc(C(=O)CSc2nnc(-c3ccccc3)n2-c2ccc(Cl)cc2)cc1	none (no result: DAX1 inh-1)
O=c1[nH]c2cc3c(cc2cc1CN(Cc1cccnc1)Cc1nnnn1Cc1ccco1)OCCO3	none
COc1ccc(-c2nc3c(Br)c(N)c(Br)cc3o2)cc1	none (no result: hgDAF12 agonist, DAX1 inh-2, hcDAF-12 act, ssDAF-12 act)
Cc1cc(Br)cn2c(Cc3ccccc3)c(-c3cccc(Cl)c3)nc12	hcDAF-12 act 7.0 (no result: DAX1 inh-1) | LXR ag inactive | hcDAF12 ag inactive
O=C(Nc1ccccc1)C(=O)Nc1cccnc1	hcDAF-12 act 9.3 | LXR ag inactive | hcDAF12 ag inactive
Cc1cccc(NC(=O)NCCCN2CCN(c3ccc(F)cc3)CC2)c1	none (no result: DAX1 inh-1)
Cc1cc(NC(=O)c2ccccc2O)nc(C)n1	hcDAF-12 act 7.7 | LXR ag inactive | hcDAF12 ag inactive
CNC(=O)C(=O)NCCC1CCCCN1S(=O)(=O)c1cccs1 (centres undefined)	none
N#C/C(=N\Nc1ccccc1)C(=N)N1CCOCC1	none
CCOc1ccccc1C(=O)Nc1ccccc1O	none
O=c1[nH]c2ccccc2nc1/C=C(\O)c1cccs1	hgDAF12 agonist 10.5, hcDAF-12 act 7.8 | LXR ag inactive | hcDAF12 ag 12.8
CN1CCN(c2ccc(S(=O)(=O)N3CCCCC3)cc2NC(=O)Cc2c(F)cccc2Cl)CC1	none
Cc1cccc(C(=O)OCCN2CCOCC2)c1	none
Cc1cc(OCC(C)CN2CCC(C(O)(c3ccccc3)c3ccccc3)CC2)ccc1Br (centres undefined)	none (no result: DAX1 inh-1)
Nc1c2ccccc2nc2ccccc12	hcDAF-12 act 13.5, ssDAF-12 act 2.6 | LXR ag inactive | hcDAF12 ag 25.1
Cc1ccc(C(=O)Nc2cccnc2Cl)cc1Cl	DAX1 inh-1 6.0, hcDAF-12 act 8.0 | LXR ag inactive | hcDAF12 ag inactive
C/C(=N\Nc1nc2ccccc2[nH]1)c1cc2ccccc2o1	hcDAF-12 act 7.4 | LXR ag inactive | hcDAF12 ag 8.7
CCc1ccc(N2Cc3ccccc3C2)cc1	hgDAF12 agonist 29.0, hcDAF-12 act 6.9 | LXR ag inactive | hcDAF12 ag 7.7
c1ccc(N2CC3COc4ccccc4C3=N2)cc1 (centres undefined)	hgDAF12 agonist 19.7, DAX1 inh-2 3.9, hcDAF-12 act 16.1, ssDAF-12 act 2.8 | LXR ag inactive | hcDAF12 ag 13.7
COc1ccccc1CCC(=O)Nc1cc(S(=O)(=O)N2CCCCC2)ccc1N1CCN(C)CC1	none
O=C(CCN1CCN(c2ccccc2)CC1)Nc1cccc(Br)c1	hcDAF-12 act 6.8 | LXR ag inactive | hcDAF12 ag inactive
O=C(NC(=S)Nc1ccccc1N1CCCC1)c1ccc(F)cc1	hcDAF-12 act 9.1 | LXR ag inactive | hcDAF12 ag inactive
O=[N+]([O-])c1cccc(N(CC(O)CN2CCCCC2)S(=O)(=O)c2ccccc2)c1 (centres undefined)	none
COc1ccc(C2Nc3ccccc3C(=O)N2Cc2ccc(C)o2)cc1COc1c(C)cccc1C (centres undefined)	none (no result: DAX1 inh-1, DAX1 inh-2)
CCOC(=O)c1nn(-c2ccc(C)cc2)cc1C(=O)c1ccccc1	hgDAF12 agonist 12.5, hcDAF-12 act 6.9 | LXR ag inactive | hcDAF12 ag 5.7
Fc1ccccc1CSc1ncnc2c1ncn2C1CCCO1 (centres undefined)	none
CC(C)(C)c1ccc(C2(C)NC(=O)NC2=O)cc1 (centres undefined)	hcDAF-12 act 8.7 | LXR ag inactive | hcDAF12 ag inactive
c1ccc2c(c1)CCCN2Cc1nnc2n1CCCCC2	hcDAF-12 act 7.7, ssDAF-12 act 1.0 | LXR ag inactive | hcDAF12 ag inactive
CCOC(=O)C1=CCN(S(=O)(=O)c2cccc(Cl)c2)C1c1cccc(Cl)c1 (centres undefined)	none (no result: DAX1 inh-1)

Compound activity from PubChem BioAssay.
